# Compounds with a hit are over-represented: about 1.7% of the library has one in this group of screens.
# S1P2 ag: S1P2 receptor agonists, primary screen, cell-based | Sphingosine 1-phosphate receptor 2 (Homo sapiens), O95136 | S1P2-expressing cell line, agonist reporter read-out | activation, % at 4.5 µM | 97,000 tested, 0.46% active | AID 729, 2007; in the data active = activation above about 16%;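 also: 0% = vehicle low control and 100% = maximal reference agonist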
# Target sequence (O95136 whole entry, looked up): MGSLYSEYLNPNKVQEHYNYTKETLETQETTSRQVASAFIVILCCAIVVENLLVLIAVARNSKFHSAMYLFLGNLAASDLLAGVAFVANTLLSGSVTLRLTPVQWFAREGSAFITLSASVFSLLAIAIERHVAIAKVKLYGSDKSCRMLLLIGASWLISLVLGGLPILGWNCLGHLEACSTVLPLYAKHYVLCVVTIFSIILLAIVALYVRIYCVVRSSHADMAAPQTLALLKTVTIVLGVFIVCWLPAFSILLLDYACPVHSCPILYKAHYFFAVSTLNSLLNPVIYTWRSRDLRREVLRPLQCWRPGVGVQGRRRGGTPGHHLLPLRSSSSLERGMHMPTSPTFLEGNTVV
# MRP1 act: H69AR viability gain despite doxorubicin, primary screen, MRP-1 activator project, H69AR cells, CellTiter-Glo. viability rescue. viability increase, % at 10 µM. 140,000 tested, 0.61% active. AID 799, 2007;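 active = viability gain under doxorubicin at or above a set limit, the compound median plus 3 SD, cut at about 4.7% in these data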;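 also: MRP-1 overexpressing cells given doxorubicin 25 µM after compound pretreatment; 18-22 h compound pretreatment then 72 h with doxorubicin before readout; 0% = doxorubicin-only wells and 100% = vehicle-treated cells without doxorubicin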
# GALR2 ag: GALR2 receptor agonists, primary screen, cell-based; Galanin receptor type 2 (Homo sapiens), O43603; GALR2-expressing cells, agonist activation read-out; activation, % (concentration not given with the values); 140,000 tested, 0.48% active; in the data active = activation above about 5%, passing the limit was not always enough;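 also: 0% = vehicle buffer wells and 100% = reference agonist at full effect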
# GALR2 blocker: GALR2 antagonists in receptor-expressing cells, primary screen; inhibition, % at 4 µM; 140,000 tested, 0.39% active; Galanin receptor type 2 (Homo sapiens), O43603; antagonist mode; in the data active = inhibition above about 27%;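 also: cells stimulated with galanin 1-16 at roughly its EC80; 0% = agonist challenge control and 100% = basal control without agonist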
# S1P2 blocker: human S1P2 receptor antagonists, primary screen, cell-based. AID 736, 2007. inhibition, % at 5 µM. cell-based S1P2 antagonist assay, inhibition at 5 uM. Sphingosine 1-phosphate receptor 2 (Homo sapiens), O95136. 97,000 tested, 0.21% active; in the data active = inhibition above about 45%;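 also: CRE beta-lactamase reporter cells expressing human S1P2 stimulated with S1P; 0% = agonist at EC80 alone and 100% = agonist plus reference antagonist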
# MRP reversal: reversal of MRP1-mediated doxorubicin resistance, primary screen, H69AR cells, doxorubicin co-treatment; H69AR cells + 2 uM doxorubicin, CellTiter-Glo, 72 h; differential viability (reversal), % at 10 µM; 85,000 tested, 0.04% active; AID 602, 2007;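 active = viability drop by adding the cancer drug above about 55%, with treated viability meeting a 40% cutoff, limit read from the data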;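 also: viability without doxorubicin minus viability with 2 µM doxorubicin for each compound; larger differential means the compound sensitizes cells more to doxorubicin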
# GALR2 agon conf: GALR2 agonists, retest of hits, confirmation, cell-based. activation, % at 5.6 µM. 460 tested, 10% active. shares compounds with GALR2 ag. GALR2-expressing cells, agonist activation; in the data active = activation above about 8.4%;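 also: 0% = buffer-only vehicle wells and 100% = full reference agonist response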
# BLA activ ctr: activators of NFAT-driven beta-lactamase reporter, confirmation, counter-screen for GALR2 agonist project, CHO NFAT-bla cells, FRET readout; 460 tested, 10% active; shares compounds with GALR2 ag; beta-lactamase FRET activation; AID 865, 2007; activation, % at 5.6 µM;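 active = activation above the screen-wide mean activation plus 3 SD, cut at about 8% in these data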;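 also: 0% = DMSO with PBS wells and 100% = thapsigargin positive control wells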
# Numbers without * were called inactive; / = no result given.
SMILES,S1P2 ag,MRP1 act,GALR2 ag,GALR2 blocker,S1P2 blocker,MRP reversal,GALR2 agon conf,BLA activ ctr
CN(CC(O)CON=C1c2ccccc2-c2ccccc21)S(=O)(=O)c1ccc(Br)cc1 (configuration not stated),/,-6,11*,-12,/,/,0,1
CCOC(=O)Nc1ccc2c(c1)Sc1ccccc1N2C(=O)CCN1CCOCC1,0,-5,0,-8,-30,-2,/,/
COC(=O)CN1C(=S)N(c2ccc(Cl)cc2)C(=O)C1CC(=O)Nc1ccc(F)cc1 (configuration not stated),/,-2,-1,21,/,/,/,/
C=CCNC(=O)/C(C#N)=C/c1cn(-c2ccccc2)nc1-c1cccs1,/,-2,13*,10,/,/,11*,5
CCOC(=O)/C=C1\Nc2ccccc2OC1=O,/,-5,0,12,/,/,/,/
CCS(=O)(=O)N1CCN(c2cccc(C)c2C)CC1,-6,0,17*,-5,8,20,-1,-2
COC(=O)c1ccc(O)c(Sc2cc(C(=O)OC)ccc2O)c1,-8,-2,-3,6,-7,-3,/,/
CCOc1ccc(NC(=O)CN2CCN(CC(=O)Nc3cccc(F)c3)CC2)cc1,/,-1,-1,3,/,-10,/,/
COc1ccc(CCNC(=O)CN2CCOc3ccccc32)cc1OC,/,-2,18*,-3,/,5,-1,-1
CCN(CC)C(=O)c1c(Cl)nc(C)c([N+](=O)[O-])c1C,/,-2,-2,-7,/,/,/,/
Cc1cccc2sc(NNC(=O)c3ccc(S(=O)(=O)N4CC(C)CC(C)C4)cc3)nc12 (configuration not stated),/,-4,33*,8,/,/,8,-3
COc1ccc(CCn2c(N)c(C(=O)NCc3ccco3)c3nc4ccccc4nc32)cc1OC,16,-5,12*,4,-16,-19,4,9.9*
N#CC1=C(N)Oc2n[nH]c(-c3ccccc3)c2C12C(=O)Nc1ccccc12 (configuration not stated),/,-1,11*,14,/,-12,-1,-3
COc1ccc(N=Cc2c(O)[nH]c3ccccc23)cc1,-7,-1,-2,10,-3,2,/,/
Cc1noc(/C=C/N(C)C)c1S(=O)(=O)N1CCCC(C(=O)NC(C)c2ccccc2)C1 (configuration not stated),-2,0,-3,-6,10,6,/,/
CCc1ccc(OCC(=O)Nc2ccc(-c3nc4ccccc4o3)c(O)c2)cc1,-5,-1,-3,12,6,3,/,/
Cc1cc(NC(=O)c2ccccc2Cl)no1,0,-1,-1,13,15,24,/,/
Cc1ccc(-n2nc3cc(C)c(N)cc3n2)cc1,3,-2,10,9,-17,13,2,4
CC(=O)c1nn(-c2ccccc2)cc1C(=O)c1ccc(Br)cc1,/,-5,9.4*,-4,/,/,6,1
COc1ccc(C(=O)Nc2ccc(-c3ccc(NC(=O)c4ccc(OC)cc4)c(OC)c3)cc2OC)cc1,/,-2,6.2*,-2,/,/,/,/
CCCOc1ccc(/C=C/C(=O)Nc2ccc([N+](=O)[O-])cc2)cc1,-1,-1,-2,3,-1,/,/,/
Cc1noc(/C=C/N(C)C)c1S(=O)(=O)N1CCCC(C(=O)NC2CCCCC2C)C1 (configuration not stated),-4,8.6*,-4,15,-2,-6,/,/
Cc1ccc(OCCn2c(C)c(/C=N/n3cnnc3)c3ccccc32)cc1,6,-4,9.1*,-7,-28,/,4,-2
Cc1cccc(C)c1NC(=O)CNc1ncnc2sc(C)c(C)c12,/,1,-1,-13,/,/,/,/
CCOC(=O)CS(=O)(=O)c1nc(-c2ccc(F)cc2)cc(C(F)(F)F)n1,/,-3,9.3*,51*,/,2,3,-9
SMILES,S1P2 ag,MRP1 act,GALR2 ag,GALR2 blocker,S1P2 blocker,MRP reversal,GALR2 agon conf,BLA activ ctr
Cc1cc2nn(-c3cccc4ccccc34)nc2cc1N,4,-3,3,15,11,-13,/,/
CC(NC1CCCC1)C(=O)Nc1ccccc1-c1ccccc1 (configuration not stated),-9,-3,12*,9,-10,9,-1,-1
N/C(Cc1ccc(Cl)cc1)=N\OC(=O)C1CCCCC1,/,-1,-1,-5,/,/,/,/
O=C(NC1CCCC1)C(c1ccc(F)cc1)N(Cc1ccccc1Cl)C(=O)CCl (configuration not stated),/,-5,-1,15,/,/,/,/
COCCN(CCOC)S(=O)(=O)c1ccc(OC)cc1,-7,-3,-2,9,16,-10,/,/
CC1(C)C=C(c2ccc(C=O)s2)CC(C)(C)N1C=O,/,-3,14*,3,/,/,-1,0
Cc1cccc(-c2cc3nc(-c4ccccc4)cc(N4CCC5(CC4)OCCO5)n3n2)c1,2,0,0,1,-25,-6,/,/
COc1ccc(NC(=O)CC2C(=O)N(c3ccc(Cl)cc3)C(=S)N2CCc2ccncc2)cc1 (configuration not stated),-5,-5,1,-17,14,/,/,/
O=C(COC(=O)COc1ccc(Br)cc1)Nc1cccnc1Cl,/,-1,34*,-16,/,/,-1,-1
N#C/C(=C\c1cn(CCOc2ccccc2F)c2ccccc12)C(=O)NCc1cccs1,/,-2,9.2*,3,/,/,2,1
O=C(Cn1cnc2c(cnn2-c2ccc(F)cc2)c1=O)N1CCN(c2ccccc2F)CC1,-5,-1,-2,5,11,14,/,/
O=C(O)c1cccc(NC(=S)NC(=O)C(c2ccccc2)c2ccccc2)c1,-4,-3,8,-8,20,/,-1,-1
c1ccc(OCc2nnnn2-c2ccccc2)cc1,/,0,0,4,/,/,/,/
CCOC(=O)c1cc2cc3ccccc3cc2[nH]1,15,1,22*,4,15,8,4,11*
Cc1ccc(Nc2ncccc2C(N)=O)cc1[N+](=O)[O-],/,1,1,-4,/,/,/,/
Cc1csc(NC(=O)c2cc3c(s2)-c2ccccc2OC3)n1,-1,2,9,4,-6,-30,3,6
Cc1ccc(CNC(=O)CCNC(=O)c2ccc(Br)o2)cc1,-2,-1,28*,-14,-4,14,-1,-2
c1ccc(N2CCN(c3ccccc3)C2c2cccnc2)cc1,9,-4,-2,10,9,60*,/,/
CC1(C)CC(=O)C(C(C2=C(O)CC(C)(C)CC2=O)c2cccc(O)c2)C(=O)C1 (configuration not stated),-7,-3,-2,0,19,/,/,/

# Screening data (PubChem)
